A selection follows.
aSyn UTR act = Activators via SNCA 5'UTR binding, MLPCN; 300,000 tested, 7.1% active; alpha-synuclein 5'UTR reporter, activators screen; AID 1814; activity score, % (tested at 7.5 µM), hits read low; in the data active = activity score below about -60%
Each line names hits and unclear results; the compound was inactive in the other large screens.

CCOC(=O)N1CCN(C(=O)c2ccc3c(c2)sc2nc(-c4ccccc4)cn23)CC1	aSyn UTR act -108.7
COC(=O)c1sc(NC(=O)/C=C/c2ccc(C)o2)nc1C	aSyn UTR act -65.4
Cc1ccc(N2C(=O)CC(SCC(=O)Nc3ccc(S(N)(=O)=O)cc3)C2=O)cc1 (stereo not drawn)	aSyn UTR act -76
Cc1ccc(C(=O)c2cc([N+](=O)[O-])ccc2N2CCOCC2)cc1	none
COc1cc(Cn2c(-c3nonc3N)nc3ccccc32)ccc1C	none
Cc1ccc(C2NC(=O)c3c(sc(C)c3C)N2)c(O)c1 (stereo not drawn)	aSyn UTR act -233.6
O=C1C(C=Nc2ccccc2)=C(O)c2ccccc21	aSyn UTR act -78
O=C(CCCN1CCOCC1)c1ccc2c(c1)OCCO2	aSyn UTR act -80.7
Cc1sc(NC(=O)c2cccs2)c(C(N)=O)c1C	aSyn UTR act -254.8
COc1ccc(-c2nn(-c3ccccc3)cc2/C=N/NC(=O)c2ccc(Br)o2)cc1	aSyn UTR act -98
O=C1c2ccccc2C(=O)C12OC2c1ccc(Cl)cc1 (stereo not drawn)	aSyn UTR act -72.2
COC1c2ccccc2C(=O)N1CCc1ccc(Cl)cc1 (stereo not drawn)	aSyn UTR act -73
Cc1ccc(Nc2nc(=O)c3cccnc3s2)cc1	aSyn UTR act -228
CC(Cc1ccccc1)C(=O)NCc1nc2ccccc2s1 (stereo not drawn)	aSyn UTR act -75
CNC(=O)c1cc(C(=O)c2ccc(Cl)cc2)c[nH]1	aSyn UTR act -63.9
Cn1c(COc2ccccc2Br)nc2ccccc21	aSyn UTR act -144.7
O=C(Nc1ccccc1)c1ccc(OC(=O)c2ccccc2)cc1	aSyn UTR act -63
O=C(NC(=S)Nc1ccc(Cl)cc1)c1ccccc1	aSyn UTR act -177
N/C(=N\OC(=O)c1cc(Cl)ccc1Cl)c1ccccn1	aSyn UTR act -122
N/C(Cc1cccc2ccccc12)=N\OC(=O)Cc1cccs1	aSyn UTR act -117.5
N/C(=N\OC(=O)c1ccc(Cl)c(Cl)c1)c1cccnc1	aSyn UTR act -138
O=C(c1cc(-c2ccc(F)cc2)on1)N1CCOCC1	aSyn UTR act -111
O=C(c1ccccc1)c1cc2ccccc2o1	aSyn UTR act -149
COc1cccc(/C=N/n2cnc3cc(C)c(C)cc32)c1OC	aSyn UTR act -97
CSc1nc2ccc(NC(=O)c3ccc(=O)n(C)n3)cc2s1	aSyn UTR act -70
CCOc1ccc(Nc2cc(C)c3ccccc3n2)cc1	aSyn UTR act -84.5
CCCOc1ccc(OCCSc2nnc(N)s2)cc1	aSyn UTR act -89.1
COc1cccc2c1C(=O)c1c(O)c3c(c(O)c1C2=O)C[C@@](O)(C(=O)CO)C[C@@H]3O[C@H]1C[C@H](N)[C@H](O)[C@H](C)O1	none
CSc1nnc(NC(=O)c2ccc(C)c(S(=O)(=O)N3CCOCC3)c2)s1	aSyn UTR act -73
O=C(O)[C@@H]1CCCC[C@@H]1C(=O)N1CCc2ccccc2C1CN1C(=O)c2ccccc2C1=O (stereo partly drawn)	none
Cn1c(/C(C#N)=C(\O)c2ccc(Br)s2)nc2ccccc21	aSyn UTR act -72
CCCN1C=CC(=C/C=C(\C#N)C(=O)OCC)C=C1	aSyn UTR act -157
COc1cccc(C(=O)O/N=C(\N)c2ccncc2)c1OC	aSyn UTR act -84
Brc1ccc2oc(-c3ccn[nH]3)cc2c1	aSyn UTR act -175
COc1ccc(CNC(=O)Cn2ncn3cccc3c2=O)cc1	aSyn UTR act -78
COc1ccc(N2C(=O)c3ccccc3NC23CCC(C)CC3)cc1 (stereo not drawn)	aSyn UTR act -106
COc1ccc(C(=O)Nn2c(SCC(=O)NCC3CCCO3)nc3ccccc3c2=O)cc1 (stereo not drawn)	none
CCCC(=O)Nc1nc(C)c(-c2csc(Nc3cc(OC)ccc3OC)n2)s1	none
CCCC(=O)NC(c1ccc(OC)cc1)c1ccc2cccnc2c1O (stereo not drawn)	none
c1coc(-c2nnc(-c3cccs3)o2)c1	aSyn UTR act -99
c1ccc(OCc2nnc(-c3ccccc3)o2)cc1	aSyn UTR act -129.2
Cc1ccc(Nc2nc3c(c(=O)[nH]2)CCCC3)cc1	aSyn UTR act -142.7
CCN(CC)c1ccc(N=Cc2c(C)[nH]c3ccccc23)cc1	none
Cn1c(=NC(=O)c2cccc([N+](=O)[O-])c2)sc2ccccc21	aSyn UTR act -139
Oc1sc(C=Nc2ccccc2)c2ccccc12	aSyn UTR act -254
CC(C)(C)c1csc(NC(=O)C2=COCCO2)n1	aSyn UTR act -107
Cc1cc(C)n(-c2nc(SCCN(C)C)c3c4c(sc3n2)CCCC4)n1	aSyn UTR act -71
O=Cc1cc2cc3c(cc2nc1Cl)OCCO3	aSyn UTR act -62
CCC(C)Nc1nc(N)c([N+](=O)[O-])c(NCc2ccccc2)n1 (stereo not drawn)	none
Cn1c(NC(=O)/C=C/c2ccco2)cc(=O)n(C)c1=O	aSyn UTR act -62
COc1ccccc1/C=N/Nc1nncc2ccccc12	aSyn UTR act -131.5
Cc1cccc(-n2ncc3c(Nc4ccc(F)cc4)ncnc32)c1	aSyn UTR act -108
O=C(Nc1ccc(Br)cn1)c1ccc(Cl)s1	aSyn UTR act -167.0
Cc1cccc(NC(=O)/C(C#N)=C/c2ccccc2O)n1	aSyn UTR act -140
Cc1ccc(NC(=O)Nc2cccs2)nc1	aSyn UTR act -168.3
O=C(N/N=C/c1cc(Br)ccc1O)c1ccccc1Cl	none
Oc1ccc(/C=N/Nc2ncc(Cl)cc2Cl)cc1	aSyn UTR act -73.0
CCc1ccc(NS(=O)(=O)c2ccc3[nH]cc(C(=O)N4CCc5ccccc54)c(=O)c3c2)cc1	aSyn UTR act -128
O=C1c2ccccc2CN1CCSC(=S)N1CCOCC1	aSyn UTR act -105
O=C(NCCSc1ccccc1)c1ccc(CN2CCOCC2)cc1	aSyn UTR act -126
CCc1ccc(-c2cn(C3CCCCC3)c(=S)[nH]2)cc1	aSyn UTR act -127.2
Clc1ccccc1N=C1NN=C(c2cccs2)CS1	aSyn UTR act -160
CCOC(=O)c1cccc(N/C=C/C(=O)c2ccc(OC)c(OC)c2)c1	aSyn UTR act -130
CCN1/C(=C2/SC(=S)N(C)C2=O)C=Cc2cc(C)ccc21	aSyn UTR act -68
O=C(Cc1cccs1)Nc1nc(-c2ccccc2)cs1	aSyn UTR act -81
O=C(Nc1ccc(Cl)cc1)C(Cl)C(=O)c1ccccc1 (stereo not drawn)	aSyn UTR act -79
CC(=O)Nc1nc(COc2ccc3ccccc3c2)cs1	aSyn UTR act -148
CC1(C)Cc2c(c(N3CCOCC3)nc3sc4c(NCc5ccccc5)nnnc4c23)CS1	none
O=C(Nc1cccc(-c2cn3ccccc3n2)c1)c1cc2ccccc2oc1=O	aSyn UTR act -100
Fc1ccc(-c2ccc(CNCc3ccccn3)o2)cc1	aSyn UTR act -91.2
Oc1ccc(/C=C/c2ccc3ccccc3n2)cc1	none
O=C(NC1=NCCS1)c1ccc(OCC2CCCO2)cc1 (stereo not drawn)	aSyn UTR act -77
COCCSc1nnc(NC(=O)c2ccco2)s1	aSyn UTR act -81

Screens (PubChem BioAssay)
